The list is not random: actives were taken first. Their share in the collection is about 10%.
LMNA splice mod – qHTS Assay for Modulators of Lamin A Splicing | Potency, µM (top dose mostly 46.1 µM), without a hit: top-dose ratio change, negative = inhibition, actives largely listed as inhibitors | 200,000 compounds, 0.01% hits | HeLa LMNA splicing GFP/RFP minigene ratio, 48 h; active means well fitted inhibition curve with a large enough effect in the signal ratio, with a control signal flat, not every such curve was filed as active; inconclusive means small, poorly fitted or top-dose-only effect, or effect the other way, or a change in a side signal; the % refers to the signal ratio; further: potency means the concentration at half of the fitted maximal effect
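S3 HeLa stable clones carrying a lamin A-EGFP splicing minigene plus DsRed2 were seeded at 600 cells/well in Opti-MEM with 2% FBS, pin-dosed and incubated 48 h at 37°C. Acumen cytometry (488 nm) gave the GFP/RFP total-intensity ratio.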
PNC assembly inh – High Content Assay for Compounds that inhibit the Assembly of the Perinucleolar Compartment. AID 2417, 2010. activity change (PNC), negative = inhibition, % at 10 µM. PC3M PTB-GFP, PNC prevalence imaging, 16 h; active compounds read low. 140,000 compounds, 3.1% hits;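 active means readout at or below -70, meaning at least 70% loss of cells showing the perinucleolar compartment, a nuclear body marking cancer cells; inconclusive means readout between -30 and a set limit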;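 further: plate controls were DMSO wells for no effect and camptothecin positive control wells for full effect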
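Read-out is percentage of cells bearing a perinucleolar compartment, from automated 20x imaging of fixed, Hoechst-stained PC3M PTB-GFP cells. Cells were seeded 4 h, then exposed 16 h to compound (23 nl of library stock) in duplicate plates.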
ALDH1A1 inh – qHTS Assay for Inhibitors of Aldehyde Dehydrogenase 1 (ALDH1A1). Aldehyde dehydrogenase 1A1 (Homo sapiens), P00352. Purified ALDH1A1, NADH fluorescence, propionaldehyde substrate. Potency, µM (series often up to 75.3 µM), inactives show at the highest dose activity, negative = inhibition, actives largely listed as inhibitors. 220,000 compounds, 7.3% hits. AID 1030, 2008;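 further: potency means the concentration at half of the fitted maximal effect; plate controls were no enzyme wells and a reference inhibitor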
Target sequence (P00352 whole entry, looked up): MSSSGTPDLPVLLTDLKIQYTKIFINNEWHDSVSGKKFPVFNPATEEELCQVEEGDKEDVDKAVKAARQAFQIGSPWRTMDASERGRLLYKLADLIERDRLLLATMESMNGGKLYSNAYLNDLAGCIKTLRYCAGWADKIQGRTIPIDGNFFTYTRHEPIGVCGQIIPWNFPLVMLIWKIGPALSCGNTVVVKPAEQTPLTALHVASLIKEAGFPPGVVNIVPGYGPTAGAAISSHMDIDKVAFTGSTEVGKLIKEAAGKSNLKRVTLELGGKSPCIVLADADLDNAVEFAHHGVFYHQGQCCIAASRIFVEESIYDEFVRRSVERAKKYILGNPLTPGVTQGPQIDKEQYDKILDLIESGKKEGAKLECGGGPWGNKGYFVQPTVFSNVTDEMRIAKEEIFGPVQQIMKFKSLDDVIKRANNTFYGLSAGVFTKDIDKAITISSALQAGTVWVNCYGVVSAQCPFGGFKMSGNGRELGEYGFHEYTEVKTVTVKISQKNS
KinaseGlo FLuc – Counterscreen for Luciferase (Kinase-Glo TM) Inhibition. Luciferin 4-monooxygenase (Photuris pensylvanica), Q27757. Kinase-Glo luciferase, ATP luminescence, 8 min. Potency, µM (doses to about 38.3 µM), without a hit: at the highest dose activity change, negative = inhibition, actives largely listed as inhibitors. 200,000 compounds, 0.28% hits; active means well fitted inhibition curve with a large enough effect; inconclusive means small, poorly fitted or top-dose-only effect; further: potency means the concentration at half of the fitted maximal effect; nearly all actives have a fitted effect of over 60% in size
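Luminescence was the read-out, taken after 8-minute incubation at ambient temperature. Luciferase turned over luciferin with 10 uM ATP in imidazole pH 7.2 buffer containing KCl, MgCl2, Tween 20 and BSA.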
HPGD block – qHTS Assay for Inhibitors of HPGD (15-Hydroxyprostaglandin Dehydrogenase) | 15-hydroxyprostaglandin dehydrogenase [NAD(+)] (Homo sapiens), P15428 | AID 894, 2007 | 150,000 compounds, 4.3% hits | purified HPGD, NADH fluorescence kinetic, PGE2 substrate | Potency, µM, for the others: at the highest dose activity change, negative = inhibition, usual class: inhibitors; further: potency means the concentration at half of the fitted maximal effect
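20 nM HPGD preincubated 15 min at room temperature with compound in 50 mM Tris-HCl pH 8, 0.01% Tween 20. Started with 1 mM NAD+ and 30 uM prostaglandin E2; NADH fluorescence (360/450 nm) read 5 times over 30-s intervals, last minus first.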
An asterisk follows results filed as active; u = inconclusive; x = not tested or not shown; [ ] = remark or other dose. Unless noted, the call rests on the fitted dose curve; in most records, active means well fitted inhibition curve with a large enough effect (not every such curve was filed as active); inconclusive means small, poorly fitted or top-dose-only effect, or another doubt; inactive means no such curve, though single readings can be large or run the other way. Unless noted, on the % scale 0 is the no-effect control and ±100 the full control effect.

SMILES	LMNA splice mod	PNC assembly inh	ALDH1A1 inh	KinaseGlo FLuc	HPGD block
CC1CCN(c2nnc(-n3cccc3CNc3cccc(F)c3)s2)CC1	-10%[46 µM]	x	x	x	x
COc1ccc(-c2cc(OC)c3c(C)oc(C)c3c(=O)c2)cc1OC	u	7	11µM*	-3%	28µM*
CC(=O)Nc1cc(C(=O)NCc2ccc(C)cc2)ccc1S(=O)(=O)c1ccc(Cl)cc1	-1%[46 µM]	x	x	x	x
CN(C)CCCN(C(=O)CCOc1ccccc1)c1nc2c(F)cccc2s1	x	x	3.2µM*	-1%	x
CC(=O)Nc1ccc(NC(=O)C2CC(=O)N(Cc3ccccc3)C2)cc1 (stereo not drawn)	6%[46 µM]	x	3.5µM*	-2%	x
CCC(=O)N=c1ccn(C2=Nc3ccccc3NC2=C(C#N)C#N)cc1	x	x	0%	x	x
Cc1ccc2cc3cc(C(=O)N4CC(C)CC(C)C4)oc3nc2c1 (stereo not drawn)	-7%	u	25µM*	0%	16µM*
COc1cc(NC(=O)CN2C(=O)CN(C)C(=O)c3ccccc32)cc(OC)c1OC	-10%[46 µM]	x	x	x	x
CNC1=C(Br)C(=O)c2ccncc2C1=O	x	x	-11%	-9%	-15%
COc1ccccc1CNC(=O)c1nnn(CC(=O)Nc2c(C)cccc2C)c1N	9%[46 µM]	x	x	x	x
CCN1C(=O)/C(=C\c2nc3ccccc3c(=O)n2CC)c2ccccc21	u	x	14µM*	0%	x
CCC1CCCCN1CCCNC(=O)c1ccc(N2CCOCC2)c(NS(=O)(=O)c2ccc(OC)cc2)c1 (stereo not drawn)	x	x	u	1%	x
O=c1oc2cc(O)ccc2c2oc3cc(O)ccc3c12	u	76	u	-2%	u
COc1ccc(C(=O)NC(=S)Nc2ccccc2N2CCOCC2)cc1Br	u	-10	u	-1%	-17%
CC1(C)CC(=O)C(C=NCCN2CCN(C3CC(=O)N(c4ccc(Br)cc4)C3=O)CC2)=C(O)C1 (stereo not drawn)	20%[46 µM]	x	28µM*	1%	x
Cc1ccccc1NS(=O)(=O)c1cc(C(=O)NCCC2=CCCCC2)ccc1Cl	u	u	20µM*	-2%	5%
CCN(CC)S(=O)(=O)c1ccc2nnn(OCC(=O)Nc3cccc(C#N)c3)c2c1	4%	-24	14µM*	2%	-7%
O=C(NCCCN1CCOCC1)c1cc(C(=O)C2CCCCC2)c[nH]1	11%[46 µM]	x	25µM*	-1%	x
COc1ccc(CN=C2NC(=O)CC(C(=O)Nc3cc(C)cc(C)c3)S2)cc1 (stereo not drawn)	u	-84*	5%	-1%	1%
CCC(=O)Nc1ccc(S(=O)(=O)Nc2ccc(Cl)nn2)cc1	0%	-80*	-8%	-1%	-15%
Fc1ccc(CNCc2ccccc2C(F)(F)F)cc1	1%	-114*	5%	-2%	-7%
O=C(NCc1ccco1)C1CCC(CNS(=O)(=O)c2cccc3cccnc23)CC1 (stereo not drawn)	10%	-24	13µM*	-1%	20µM*
CCOC(=O)C1CCN(S(=O)(=O)c2ccc(Cl)cc2OC)CC1	-3%	-28	-9%	-3%	-5%
CCCCOc1ccc(-c2c(C#N)c(N)nc(SCC(N)=O)c2C#N)cc1	3%	-25	u	1%	28µM*
O=S(=O)(NCc1nc2cccnc2n1Cc1ccccc1Cl)c1ccc2c(c1)CCCC2	-12%[46 µM]	x	x	x	x
C=CCN=c1scc(-c2ccc(F)cc2)n1/N=C/c1ccccn1	u	u	-9%	1%	-3%
Cc1ccc(-c2ccc(/C=C3\C(=O)ON=C3c3ccccc3)o2)c([N+](=O)[O-])c1	u	26	8.9µM*	2%	1.3µM*
Cn1c(Cn2c(=O)sc3ccccc32)nnc1SCC(=O)NCC1CCCO1 (stereo not drawn)	-4%	38	2%	-3%	-15%
O=C1CN(C(=O)c2cccc(Br)c2)C(c2ccccc2)c2cc(Cl)ccc2N1 (stereo not drawn)	-4%[46 µM]	x	x	x	x
COC(=O)CN1C(=O)N/C(=C/c2cc3c(cc2OC)OCO3)C1=O	x	x	7.9µM*	1%	x

Screens: PubChem, National Center for Advancing Translational Sciences (NCATS)
